A short description of test [1]: A549 cell viability effects, profiling panel, calcein-AM fluorescence, 48 h, basal (AID 1162). Also: test concentration not given here. The conditions noted are these: higher = more signal.
Test [2] in a line: adipocyte viability effects, profiling panel, cell-based, 3T3-L1 adipocytes, calcein-AM fluorescence, 48 h, basal (AID 1163). Also: test concentration not given here. The conditions noted are these: 3T3-L1 adipocytes viability, higher = more signal.
The nature of test [3]: HepG2 cell viability effects, profiling panel, calcein-AM fluorescence, 48 h, basal (AID 1164). Also: test concentration not given here. The following applies: higher = more signal.
Test [4] can be described thus: MM1S cell viability effects, profiling panel, calcein-AM fluorescence, 48 h, basal (AID 1165).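 Also: viability of MM1S multiple myeloma cells under basal unstimulated conditions; test concentration not given here.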 The following applies: higher = more signal.
Test [5] is described as follows: basal RPMI8226 viability, no added stimulus, profiling panel, cell-based, calcein-AM fluorescence, 48 h, PK04 Diversity Set (AID 1166).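 Also: cells grown under basal conditions without added stimulus; test concentration not given here.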 The following applies: RPMI8226 myeloma viability, higher = more signal.
A short description of test [6]: basal HepG2 mitochondrial membrane potential changes, profiling panel, cell-based, JC-1 fluorescence, 24 h, 100 nL compound (AID 1167). Also: test concentration not given here. The following applies: higher = more signal.
The nature of test [7]: basal 3T3-L1 adipocyte mitochondrial potential changes, profiling panel, cell-based, JC-1 fluorescence, 3T3-L1 adipocytes, 24 h, 100 nL compound (AID 1168). Also: test concentration not given here. The conditions noted are these: JC-1 mitochondrial fluorescence, higher = more signal, called active from +8 up or from −8 down.
Test [8] is described as follows: basal RPMI8226 mitochondrial membrane potential changes, profiling panel, cell-based, JC-1 fluorescence, 24 h, 100 nL compound (AID 1169). Also: test concentration not given here. The following applies: RPMI8226 myeloma, JC-1 mitochondrial potential fluorescence, higher = more signal.
The nature of test [9]: basal MM1S mitochondrial membrane potential changes, profiling panel, cell-based, JC-1 fluorescence, 24 h, 100 nL compound (AID 1170). Also: test concentration not given here. The conditions noted are these: higher = more signal.
Test [10] is described as follows: A549 lung cancer cell viability effects, profiling panel, resazurin fluorescence, 24 h, PK04 Diversity Set (AID 1171). Also: test concentration not given here. The conditions noted are these: higher = more signal, called active from +8 up or from −8 down.
Test [11] is described as follows: HepG2 liver cancer cell viability effects, profiling panel, resazurin fluorescence, 24 h, PK04 Diversity Set (AID 1172). Also: test concentration not given here. The conditions noted are these: higher = more signal.
A short description of test [12]: basal S. cerevisiae growth modulation, no modifier, primary screen, OD600, strain BY4716, 24 h, basal condition (AID 1173). The following applies: OD600, 24 h, higher = more signal, called active from +8 up or from −8 down.
A short description of test [13]: MM1S myeloma cell viability, profiling panel, resazurin fluorescence, basal, 24 h, PK04 Diversity Set (AID 1174).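 Also: MM1S multiple myeloma cell line; test concentration not given here.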 The conditions noted are these: higher = more signal, called active from +8 up or from −8 down.
In test [14] the target is Dihydroorotate dehydrogenase (quinone), mitochondrial (Plasmodium falciparum (isolate 3D7)) (UniProt Q08210). Kind of test: PfDHODH enzyme inhibitors, primary screen, biochemical, C-terminal His tag, absorbance 600 nm (AID 1175).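 Also: recombinant parasite enzyme with a five histidine tag at its C terminus; test concentration not given here.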 The following applies: DCIP absorbance 600 nm, higher = more signal, called active from +8 up or from −8 down.
Test [15] is described as follows: P. aeruginosa biofilm formation inhibitors, primary screen, strain PAO1, LB-PBS medium, absorbance 600 nm (AID 1176). Also: test concentration not given here. The following applies: P. aeruginosa PAO1 growth/biofilm, A600, 12 h; higher = more signal.
Test [16] in a line: S. cerevisiae RM11-1a growth modifiers, primary screen, strain RM11-1a, OD600, basal, 24 h (AID 1177).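 Also: cultures grown under basal conditions with no added stressor; test concentration not given here.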 The conditions noted are these: OD600, 24 h, higher = more signal, called active from +8 up or from −8 down.
Test [17] is described as follows: E. coli acrAB mutant growth effects, primary screen, E. coli filamentation inducers, strain DRC39, OD650, 24 h (AID 1178).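 Also: growth measured as culture turbidity by optical density at 650 nm; test concentration not given here.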 The following applies: higher = more signal, called active from +8 up or from −8 down.
Test [18] can be described thus: E. coli acrAB mutant growth effects, primary screen, E. coli filamentation inducers, strain DRC39, OD650, 48 h (AID 1179).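 Also: screen aims at cell division blockers that make cells filament.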 The conditions noted are these: E. coli DRC39 delta-acrAB growth, higher = more signal, called active from +8 up or from −8 down.
A short description of test [19]: RPMI8226 myeloma cell viability, profiling panel, resazurin fluorescence, basal, 24 h, PK04 Diversity Set (AID 1180).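 Also: RPMI8826 multiple myeloma cell line at 5000 cells per well; test concentration not given here.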 The conditions noted are these: higher = more signal. (In general: Alamar Blue is a resazurin reagent that responds to reducing activity.)
The target of test [20] is E3 ubiquitin-protein ligase XIAP (Homo sapiens) (UniProt P98170). Description: XIAP binders, primary screen, biophysical, small-molecule microarray, fluorescence 635 nm (AID 1181).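 Also: score merges 667 nm emission and signal to noise over triplicate slides.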 The conditions noted are these: small-molecule microarray binding, higher = more signal.

Each structure is given as a SMILES string. Calls of active or inactive are those of the source. Unless noted, no rule for the calls is given here.

Chain of E3 ubiquitin-protein ligase XIAP (Homo sapiens) (P98170 whole entry, looked up): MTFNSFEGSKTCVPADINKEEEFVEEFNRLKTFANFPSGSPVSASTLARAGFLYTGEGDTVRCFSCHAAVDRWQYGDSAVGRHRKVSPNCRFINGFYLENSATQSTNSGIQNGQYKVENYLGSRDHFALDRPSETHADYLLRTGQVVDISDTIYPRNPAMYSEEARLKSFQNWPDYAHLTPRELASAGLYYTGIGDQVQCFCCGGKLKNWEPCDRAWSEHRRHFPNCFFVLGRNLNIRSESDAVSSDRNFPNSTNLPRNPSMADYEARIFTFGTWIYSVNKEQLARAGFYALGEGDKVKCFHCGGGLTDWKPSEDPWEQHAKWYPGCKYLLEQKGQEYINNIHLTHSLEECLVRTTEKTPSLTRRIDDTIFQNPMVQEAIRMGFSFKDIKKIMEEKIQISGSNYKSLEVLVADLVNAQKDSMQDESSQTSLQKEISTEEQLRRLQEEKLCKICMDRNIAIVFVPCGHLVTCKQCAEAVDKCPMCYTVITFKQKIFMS
Chain of Dihydroorotate dehydrogenase (quinone), mitochondrial (Plasmodium falciparum (isolate 3D7)) (Q08210 whole entry, looked up): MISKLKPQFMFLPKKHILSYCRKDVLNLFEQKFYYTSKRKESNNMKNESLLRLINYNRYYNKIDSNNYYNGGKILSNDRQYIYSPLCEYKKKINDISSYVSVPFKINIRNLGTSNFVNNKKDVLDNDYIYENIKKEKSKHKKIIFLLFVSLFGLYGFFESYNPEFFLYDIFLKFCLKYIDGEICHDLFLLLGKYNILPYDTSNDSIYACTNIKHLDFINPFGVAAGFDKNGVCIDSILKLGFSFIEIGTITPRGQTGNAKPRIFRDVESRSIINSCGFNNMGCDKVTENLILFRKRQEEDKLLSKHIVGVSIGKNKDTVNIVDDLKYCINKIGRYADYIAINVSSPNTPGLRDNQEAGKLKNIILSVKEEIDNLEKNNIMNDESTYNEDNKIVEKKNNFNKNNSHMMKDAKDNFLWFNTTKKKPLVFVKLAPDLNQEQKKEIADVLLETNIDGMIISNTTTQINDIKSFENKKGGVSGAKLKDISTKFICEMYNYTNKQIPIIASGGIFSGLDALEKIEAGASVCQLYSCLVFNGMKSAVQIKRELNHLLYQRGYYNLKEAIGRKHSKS

In the case of `CN1C=C(C(=O)OCCS(C)(=O)=O)C(C(=O)OCCS(C)(=O)=O)=CC(c2ccc(CO)cc2)=CC1C1CC1` (stereo not given), the z-score in test [1] is 1.39; in [2], -0.0622; in test [3], 1.28; in test [4], -0.807; in test [5] it was -0.75; in test [6] it was 2.14. Also, the z-score in test [7] was -0.9 (inactive); in test [8], 0.167; in test [9] it was -0.919; in test [10], -0.267 (inactive); in test [11] it was -0.15; in test [12], -1.68 (inactive). Also, the z-score is -0.83 (inactive) in [13]; -0.447 (inactive) in test [15]; 0.0635 (inactive) in test [16]; 0.815 (inactive) in test [17]; 0.63 (inactive) in test [18]; -0.189 in [19]. In addition, the values for the composite z-score in test [14] and in [20] were -0.524 (inactive) and -0.359, respectively.
Consider `CCC(CC)C(O)C1C=CC2C(=O)NC(=O)C2N1Nc1ccccn1` (stereo not given), for which the z-score is -0.651 in test [1]; -0.883 in test [2]; 0.0063 in [3]; 0.152 in test [4]; 0.0749 in test [5]; -0.29 in test [6]. The z-score in [7] was -0.414 (inactive); in [8], -0.07; in test [9], -0.138; in [10], -0.801 (inactive); in [11], -1.34; in test [12], 0.341 (inactive). For the same compound, the z-score in test [13] is -1.76 (inactive); in test [15], 0.503 (inactive); in test [16] it was 0.469 (inactive); in test [17], -0.485 (inactive); in [18], 0.333 (inactive); in [19], -1.11. Also, the figures for the composite z-score in test [14] and in test [20] were -0.629 (inactive) and 0.162, respectively.
As for `CC1CC/C=C\[C@H]2OC34C=CCN(C(C)(C)C)C(=O)[C@H]3N(C(C)CO)C(=O)[C@@H]4C2C(=O)O1` (stereo not given in full), the z-score was 0.593 in test [1]; -0.691 in [2]; 0.292 in test [3]; 0.771 in [4]; -0.192 in [5]; -0.0168 in [6]. Also, the z-score in test [7] was -0.43 (inactive); in [8], -0.164; in [9], -0.726; in test [10], -0.388 (inactive); in [11] it was 0.0366; in test [12] it was -0.623 (inactive). Further, the z-score in test [13] is -2.21 (inactive); in test [15] it was -0.525 (inactive); in test [16], 0.723 (inactive); in test [17], 0.606 (inactive); in test [18], 0.771 (inactive); in test [19] it was -0.0501. Also, the composite z-score in [14] was -3.09 (inactive); in test [20], 0.501.
On to `COc1cc2c(cc1OC)CN(C(=O)[C@@H]1[C@H]3C(=O)O[C@H](c4ccccc4)[C@H](c4ccccc4)N3[C@H](c3ccc(O)cc3)[C@@]13C(=O)Nc1ccccc13)CC2`, for which the z-score is 1.62 in test [1]; 1.45 in test [2]; 1.01 in [3]; 0.0197 in test [4]; -1.62 in [5]; -0.574 in test [6]. Besides, the z-score is 0.382 (inactive) in test [7]; -1.08 in [8]; -0.404 in [9]; 1.6 (inactive) in test [10]; -0.313 in test [11]; -0.128 (inactive) in [12]. Besides, the z-score is 0.118 (inactive) in test [13]; 0.614 (inactive) in test [15]; 0.028 (inactive) in test [16]; 1.07 (inactive) in test [17]; -0.4 (inactive) in test [18]; 0.109 in test [19]. Also, the composite z-score is -0.228 (inactive) in test [14] and -0.201 in test [20].
On to `C=C(COC)/C(=C/C[C@@H](OC(C)=O)c1ccc(OCCO)cc1)c1cnc2ccccc2c1`, for which the z-score was 2.32 in test [1]; 1.86 in [2]; 0.109 in test [3]; -0.83 in [4]; -0.175 in test [5]; 2.42 in test [6]. For the same compound, the z-score in test [7] is -0.502 (inactive); in test [8], -0.612; in test [9], -0.701; in test [10], 0.0521 (inactive); in test [11], 0.638; in test [12] it was -1.39 (inactive). Besides, the z-score in test [13] is 0.748 (inactive); in test [15] it was -0.128 (inactive); in test [16], -1.49 (inactive); in test [17], 1.06 (inactive); in test [18], 0.968 (inactive); in test [19] it was 0.371. Moreover, the results for the composite z-score in [14] and in [20] were -5.97 (inactive) and 0.241, respectively.
As to `CO[C@H]1O[C@H](CO)[C@@H](OC(=O)Nc2ccccc2)[C@H](OC(=O)Nc2ccccc2)[C@@H]1OC(=O)Nc1ccccc1`, the z-score in [1] is -1.36; in test [2] it was 0.875; in test [3] it was -1.68; in test [4], -1.81; in test [5], -1.98; in [6], -0.523. Besides, the z-score in test [7] is 0.348 (inactive); in [8], -1.07; in [9], 0.0816; in test [10], -2.01 (inactive); in test [11] it was -0.72; in test [12] it was 0.56 (inactive). Besides, the z-score in test [13] was -1.73 (inactive); in test [15], -0.826 (inactive); in test [16], 1.22 (inactive); in test [17], 0.576 (inactive); in [18], 0.667 (inactive); in test [19], -1.15. Further, the figures for the composite z-score in test [14] and in [20] were 0.202 (inactive) and 0.178, respectively.
For `CC[C@@H]1C=C(C(=O)O)[C@H](c2ccc(Br)cc2)N1S(=O)(=O)c1ccc(C)cc1`, the z-score in test [1] is -0.646; in test [2], -0.506; in [3], -0.586; in test [4], -0.314; in [5], -1.13; in [6] it was -0.131. Moreover, the z-score was -0.258 (inactive) in [7]; -0.0108 in test [8]; -0.82 in [9]; -0.472 (inactive) in test [10]; -0.386 in test [11]; -0.14 (inactive) in [12]. In addition, the z-score in [13] is -0.459 (inactive); in [15], -0.116 (inactive); in [16], -0.716 (inactive); in test [17], -0.593 (inactive); in test [18] it was 0.295 (inactive); in [19], -1.51. Besides, the composite z-score was -0.412 (inactive) in test [14] and 0.157 in test [20].
Consider `C[N+](C)(C)CCCCNC(=O)[C@H]1C[C@H]2C(=O)N3CCC[C@H]3C(=O)N2[C@H]1c1cccc(OCCO)c1`, for which the z-score is -0.591 in test [1]; -0.682 in test [2]; -0.545 in test [3]; 0.129 in test [4]; 0.157 in test [5]; -0.901 in test [6]. Besides, the z-score in test [7] is -0.186 (inactive); in [8], -0.0988; in test [9], -0.193; in [10], -0.699 (inactive); in test [11], -2.49; in [12], 1.43 (inactive). The z-score in test [13] was -1.12 (inactive); in test [15] it was 0.628 (inactive); in [16] it was 0.647 (inactive); in test [17] it was 0.66 (inactive); in [18] it was 0.629 (inactive); in [19] it was -0.951. Besides, the composite z-score in [14] was -30.8 (active); in [20] it was 0.261.
Take `O=C(NCCO)C1=C[C@H](Oc2ccccc2I)[C@@H](O)[C@H](N(Cc2ccco2)C(=O)Cc2ccccc2)C1`: the z-score in test [1] is -0.22; in test [2] it was 1.31; in test [3], -0.902; in [4], 0.426; in test [5], -1.94; in test [6], -0.217. For the same compound, the z-score in test [7] was -0.166 (inactive); in test [8], -0.084; in [9] it was 0.559; in test [10] it was -1.35 (inactive); in [11], -1.23; in test [12], -0.279 (inactive). Moreover, the z-score in test [13] was -0.123 (inactive); in test [15] it was -0.848 (inactive); in [16], 0.552 (inactive); in test [17], -0.49 (inactive); in test [18], -0.666 (inactive); in [19], -0.328. The figures for the composite z-score in [14] and in test [20] were 1.06 (inactive) and -0.052, respectively.

The values are drawn from PubChem BioAssay.
